Among all 52,000 compounds or so, about 4,300 (8.3%) were called active. Shown is part of a subset that was picked to be rich in actives. Values without a mark were called inactive. Rule as the data show it: active = survival mostly below about 52% (no sharp cut-off); inactive = mostly above about 56%.

For this experiment, the system named is DeltatarO mutant. Put plainly: growth inhibition of S. aureus wild type versus tarO mutant, primary screen, teichoic acid synthesis inhibitors, RN4220, OD600 (AID 463173). The settings on record: OD600, 18 h, stronger effect = lower value, screened at 18.75 µg/mL (by protocol).
For the compound `CCCCN(CC)c1ncnc2c1sc1nc(N3CCOCC3)c3c(c12)CCCC3`, the survival was 35% (active).
Under `CC(=O)N1CCCc2cc(S(=O)(=O)N3CCC(C(=O)NC4CCCCC4)CC3)ccc21` stands 94%; under `CCN(CC)S(=O)(=O)c1ccc2c(c1)nc(CN(C)C(=O)Nc1ccc(C)c(Cl)c1)n2C`, 86%; under `CC(C)(C)n1cnc2cc(NS(=O)(=O)c3ccccc3)ccc21`, 86%.
With `O=C(Cc1ccccc1)Nc1sc2c(c1C(=O)Nc1ccccc1Cl)CCC2` the figure was 34% (active); with `O=C(Nc1cccc(C(F)(F)F)c1)N1CCC(CN2CCCCCC2)CC1`, 83%; with `CC(=O)NC(C)c1nc2ccccc2n1Cc1ccccc1Cl` (stereo not drawn), 83%.
With `CCOC(=O)C1CCC(CN(Cc2ccc(OC)cc2)S(=O)(=O)c2ccc(F)c(C(=O)Nc3c(C)cccc3C)c2)CC1` (stereo not drawn) the figure was 83%.
On to `Cc1ccc(CCNC(=O)C(CC(C)C)NS(=O)(=O)c2ccc3c(c2)oc(=O)n3C)cc1` (stereo not drawn), for which the survival was 93%.
With `CCOC(=O)c1c(NC(=O)COc2ccccc2F)sc2c1CCCC2` the figure was 67%; with `COc1ccc(CNC(=O)CSc2n[nH]c(-c3ccc(F)cc3)n2)cc1`, 109%; with `Cc1ncc(CO)c2c1Oc1nc(-c3ccccc3Cl)nc(SCc3ccccc3F)c1C2`, 72%.
Under `Cc1ccc(-c2cc(NC(=O)C(C)Oc3ccccc3F)on2)cc1` (stereo not drawn) stands 33% (active); under `COc1ccc(Cl)cc1NC(=O)c1noc2c1CCc1ccccc1-2`, 71%.
Under `COC(=O)c1cc(NC(=O)Cn2nc(C)n3cccc3c2=O)cc(C(=O)OC)c1` stands 87%.
For the compound `Cc1cnn(Cc2ccccc2)c1N`, the survival was 98%.
Under `CCC(CC)c1nn2c(=O)cc(COc3ccc(NC(=O)c4cccc(Cl)c4)cc3)nc2s1` stands 79%; under `CCOC(=O)c1cnn(-c2cccc(Cl)c2)c1C1CCN(C(=O)OC(C)(C)C)CC1`, 55% (active); under `Cc1ccccc1C(=O)Nc1nnc(S(=O)(=O)N2CCCCCC2)s1`, 47% (active).
With `N/C(=N\c1nc2ccccc2o1)NC(=O)/C=C/c1ccco1` the figure was 85%; with `CCOc1ccccc1NS(=O)(=O)c1cnc(N)nc1`, -1% (active); with `CC(=O)Nc1ccc(NC(=O)CCc2c(C)nc3c(c(C)nn3-c3ccccc3)c2C)cc1`, 107%.
`Cc1cc(C)c(NC(=O)c2oc3c(c2C)-c2[nH]ncc2CC3)c(C)c1`: the survival was 67%.
With `CN1C(=O)Cc2cc(S(=O)(=O)NCc3ccccc3Cl)ccc21` the figure was 90%; with `CC1CCN(C(=O)c2ccc3nc(N4C(=O)CCC4=O)sc3c2)CC1`, 95%; with `CCOC(=O)c1c(C)oc2nc(C)nc(Nc3cccc(OC)c3)c12`, 78%.
As for `CCOc1ccc(CNC(=O)CCCn2c(=O)c3cccn3c3cccnc32)cc1`, the survival was 120%.
For `Cc1ccc(-n2ncc3c(N(C)C)ncnc32)cc1Cl`, the survival was 94%.
On to `Cc1cccc(CNC(=O)CCn2c(=O)c3cccn3c3ccc(F)cc32)c1`, for which the survival was 92%.
With `CC(=O)c1cc2c(cc1N/C(=N/S(=O)(=O)c1ccc(Cl)cc1)c1ccc(F)cc1)OCO2`, the survival was 99%.
With `O=C(CSc1nc2ncccc2[nH]1)Nc1cc(F)ccc1F` the figure was 86%; with `COc1ccc(Cl)cc1NC(=O)CN1Cc2ccccc2C1=O`, 100%.
Under `Cc1ccc(S(=O)(=O)C2(C(=O)Nc3ccc(Cl)c(C(F)(F)F)c3)CC2)cc1` stands 26%; under `CCOC(=O)c1oc2c(c1C)/C(=N/OC(=O)c1ccccc1Cl)CCC2`, 69%.
As for `CCOc1ccc(-c2nnc(SCC(=O)NCCc3ccc(OC)c(OC)c3)nc2-c2ccc(OCC)cc2)cc1`, the survival is 98%.
Take `COc1ccccc1OCC(=O)NC1CC(=O)N(c2ccc3c(c2)OCCO3)C1` (stereo not drawn): the survival was 67%.
Under `COc1ccc(-c2nn(-c3cccc(F)c3)c3c2cnc2cc(OC)c(OC)cc23)cc1` stands 67%; under `COc1ccccc1C(=O)Nc1nc(-c2ccc(Br)cc2)ns1`, 86%.
Under `Cc1ccc(Cl)cc1NC(=O)C(C)n1nc(-c2ccccc2)ccc1=O` (stereo not drawn) stands 20% (active); under `CCCCc1ccc(NC(=O)C2(C)Cc3ccccc3C(=O)O2)cc1` (stereo not drawn), 75%; under `O=C(c1ccc2c(c1)N(Cc1ccc(Cl)cc1)C(=O)c1ccccc1S2(=O)=O)N1CCOCC1`, 96%.
Under `COCCNc1ccc(-c2nc(-c3ccco3)no2)cc1[N+](=O)[O-]` stands 54%; under `O=C(c1ccccc1)N1CCC(c2nc3c(nnn3Cc3ccccc3)c(=O)[nH]2)CC1`, 13% (active).
On to `Cc1ccc(NC(=O)C2CCN(c3nc4ccccc4nc3C(F)(F)F)CC2)cc1F`, for which the survival is 46% (active).
With `Cc1nc2c(C(=O)NCCc3ccc(Cl)cc3)c[nH]n2c(=O)c1Cc1ccccc1F` the figure was -12% (active).
With `Cc1ccc(Nc2cc(C)nc3nc(Cc4ccc(Cl)cc4)nn23)cc1` the figure was 52%; with `CCc1ccc(NC(=O)Cn2ccn(-c3cccc(Cl)c3)c(=O)c2=O)cc1`, 61%; with `COc1ccc2nc(N(Cc3cccnc3)C(=O)c3ccc(Cl)cc3)sc2c1`, 89%.
With `CCC(=O)N1CCc2cc(Br)cc(S(=O)(=O)N3CCC(C(=O)Nc4cccc(C)c4)CC3)c21` the figure was 80%; with `COc1ccc(Cc2nc3ccc(C(=O)NCCc4ccc(OC)c(OC)c4)cc3o2)cc1`, 77%; with `CSc1ccc(CCNC(=O)C2CCCN(S(=O)(=O)N(C)c3ccc(F)cc3)C2)cc1` (stereo not drawn), 74%.
Consider `COc1cccc(NC(=O)C2CCCN(c3nnc(-n4c(C)ccc4C)s3)C2)c1` (stereo not drawn), for which the survival was 79%.
Turning to `COc1ccc2c(c1)-c1nc(NC(=O)c3ccc(OC)c(Br)c3)sc1CC2`, the survival was 59%.
With `Cc1cccc(-c2nc3scc(CCNS(=O)(=O)c4ccc5c(c4)OCCO5)n3n2)c1` the figure was 85%.
Under `Cc1cc2oc(C(=O)Nc3cccc(-c4nc5ccccc5o4)c3)c(C)c2cc1C` stands 74%; under `CCOc1ccc(C(=O)c2oc3ccccc3c2NC(=O)c2cc(=O)c3ccc(C)cc3o2)cc1`, 134%.
Under `Cc1ccc(CNc2cc(C)nc3nc(-c4cccc(C)c4)nn23)cc1` stands 124%; under `COc1ccccc1-c1noc(-c2ccc(NCCc3ccccc3)c([N+](=O)[O-])c2)n1`, 37% (active); under `CCOC(=O)c1c(S(=O)(=O)NCC(=O)N2CCN(c3cc(C)ccc3C)CC2)c(C)n(C)c1C`, 71%.
Take `Cc1ccc(Nc2c(-c3ccc(N4CCOCC4)cc3)nc3ncccn23)cc1C`: the survival is 88%.
With `COc1ccc(CNS(=O)(=O)c2ccc(C(=O)N(C)C)s2)cc1` the figure was 66%; with `CCOC(=O)c1c(-c2ccc(C)cc2C)csc1NC(=O)c1ccccc1Cl`, 47%.
With `Cc1ccc(OCc2cc(=O)n3c4c(sc3n2)CCCC4)cc1C` the figure was 82%; with `Cc1ccc(-c2noc(CCC(=O)N(C)c3ccccc3F)n2)cc1`, 38% (active); with `CCc1nn(CC(=O)NCc2ccccc2)c(=O)c2cccn12`, 69%.
With `CC1=NN(c2ccc(N)cc2)C(=O)C1` the figure was 107%; with `Cc1cccc(NC(=O)CN(c2ccc(C(C)C)cc2)S(=O)(=O)c2c(C)nn(C)c2C)c1C`, 42% (active); with `CC(=O)c1sc2c(c1C)c(=O)n(-c1ccc(Cl)cc1)c(=O)n2Cc1cc(=O)n2cc(Cl)ccc2n1`, 58%.
For `Cc1ccc(Cl)cc1NC(=O)c1ccc(NC(=O)N2CCSc3ncccc32)cc1`, the survival was 79%.
With `CC(C)(C)OC(=O)N1CC=C2C(C#N)=C(N)C(C#N)(C#N)C(c3ccc4c(c3)OCO4)C2C1` (stereo not drawn) the figure was 35% (active); with `CCCSc1nnc(NC(=O)c2cc(=O)c3ccccc3o2)s1`, 38% (active).
Regarding `Nc1c(C(=O)c2ccc(F)cc2)sc(Nc2ccccc2F)c1S(=O)(=O)c1ccc(Br)cc1`, the survival is 67%.
Consider `CCOC(=O)c1cnc2ccc(OCC)cc2c1N1CCN(c2cccc(Cl)c2)CC1`, for which the survival is 3% (active).
Under `CCc1ccc(S(=O)(=O)c2nnn3c2nc(NCc2cccc(OC)c2)c2cc(Cl)ccc23)cc1` stands 105%; under `COCCCNC(=O)CSc1nc2cc3c(cc2c(=O)n1CCCC(=O)NCc1ccc(OC)cc1)OCO3`, 83%; under `COc1ccc(C)cc1NC(=O)c1ccc2c(c1)CCN2S(=O)(=O)c1ccc(Cl)cc1`, 79%.
With `CCn1c(CNC(=O)C23CC4CC(CC(C4)C2)C3)nnc1SCC(=O)Nc1ccc(F)cc1` the figure was 71%.
With `O=C(Cn1nc(Cc2cccnc2)c2ccccc2c1=O)Nc1cccc(C(F)(F)F)c1` the figure was 54%.
For the compound `CCc1ccccc1N1CC(c2nc3ccccc3n2CCCCOc2ccccc2)CC1=O` (stereo not drawn), the survival was 54%.
For `COc1ccc(Nc2ncc(C(=O)Nc3cc(Cl)c(OC)cc3OC)c3ccccc23)cc1`, the survival is 72%.
Under `Cc1cc(C)cc(OCC(=O)N(Cc2ccc(Cl)cc2)C2CCS(=O)(=O)C2)c1` (stereo not drawn) stands 59%; under `COc1cc2ccccc2cc1C(=O)Nc1cccc(-c2nc3cc(C)ccc3o2)c1C`, 55%; under `COc1ccc(OC)c2sc(N3CCN(C(=O)C4COc5ccccc5O4)CC3)nc12` (stereo not drawn), 88%.
Under `COCCCN1C(=O)c2ccccc2CC1(C)C(=O)NC1CCCCC1` (stereo not drawn) stands 97%.
Under `Cc1cc(O)c(CN2CCN(c3ccc(F)cc3)CC2)c2oc(=O)cc(C)c12` stands 46%; under `CCCCCN1N=C(C)CC1=O`, 39% (active); under `Cc1cccc(NC(=O)c2c(NC(=O)c3ccccc3)sc3c2CCCC3)c1`, 61%.
In the case of `COc1cc(OC)c(NC(=O)C(NS(=O)(=O)c2cccc3nsnc23)c2ccccc2)cc1Cl` (stereo not drawn), the survival was 60%.
Under `Cc1ccc(OCc2n[nH]c(=S)n2C2CCCCC2)cc1` stands 99%; under `Cc1ccc(NC(=O)Cc2csc(C)n2)c(C)c1`, 40% (active); under `CSc1ncc(C(=O)NCc2ccc(C)cc2)c(-c2ccccc2)n1`, 0% (active).
With `COc1ccc(-c2cc(C(=O)OCC(=O)c3cccc(OC)c3)c3cccc(Cl)c3n2)cc1` the figure was 74%; with `O=C(NCCc1ccc(Cl)cc1)c1ccc2c(c1)N(Cc1ccc(F)cc1)C(=O)CS2`, 37% (active).

These data come from PubChem BioAssay AID463173 (ICCB-Longwood Screening Facility, Harvard Medical School, 2010).
